# Hits are enriched below; roughly 11% of the tested compounds scored in any of these assays.
# hNpr1 antagonist: human Npr1 receptor antagonism | HEK293 hNpr1 GloSensor cGMP, ANP-stimulated luminescence | hit rate 1.6% among 76,000 | P16066 | Potency, µM (top dose mostly 46.3 µM), for the others: at the top dose activity change, negative = inhibition, hits mostly inhibitors; calls by dose curve; also: nearly all actives have a fitted effect of over 60% in size
#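 HEK293 cells stably expressing human Npr1 and cGMP GloSensor pGS-40F, loaded 2 h with 2% GloSensor reagent, given compound 30 min at room temperature. Luminescence read before and 20 min after 0.1 nM hNppA.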
# FLuc inh: Photinus pyralis luciferase inhibition | purified P. pyralis luciferase, luminescence, biochemical | hit rate 2.5% among 76,000 | Potency, µM (doses to about 115 µM), hits mostly inhibitors | P08659; also: nearly all actives have a fitted effect of over 65% in size
# Target sequence (P08659 whole entry, looked up): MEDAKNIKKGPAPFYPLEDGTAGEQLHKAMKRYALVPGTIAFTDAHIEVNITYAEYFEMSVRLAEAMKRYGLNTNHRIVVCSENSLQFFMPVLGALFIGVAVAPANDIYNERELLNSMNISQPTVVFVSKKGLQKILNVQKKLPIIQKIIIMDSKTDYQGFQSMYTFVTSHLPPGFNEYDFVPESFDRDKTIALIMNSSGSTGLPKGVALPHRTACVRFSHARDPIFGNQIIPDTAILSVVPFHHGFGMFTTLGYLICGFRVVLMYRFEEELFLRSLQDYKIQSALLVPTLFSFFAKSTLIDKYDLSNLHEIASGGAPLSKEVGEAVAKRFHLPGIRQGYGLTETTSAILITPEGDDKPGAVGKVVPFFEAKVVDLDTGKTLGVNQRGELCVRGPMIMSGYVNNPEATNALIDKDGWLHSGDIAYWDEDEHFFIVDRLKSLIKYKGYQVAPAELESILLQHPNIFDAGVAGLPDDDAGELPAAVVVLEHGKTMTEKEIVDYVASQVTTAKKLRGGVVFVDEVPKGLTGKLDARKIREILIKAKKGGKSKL
#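 Inhibitors were tested against purified firefly luciferase in a biochemical, low-substrate format (both substrates at 10uM) and luminescence measured with a CCD imager.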
# 3T3 cytotox: kills NIH 3T3 cells. hit rate 4.3% among 94,000. Potency, µM (titrated, usually from 96.7 µM), for inactives: at the top dose activity change, negative = cytotoxicity, most hits filed as inhibitors. NIH 3T3 viability, CellTiter-Glo ATP luminescence, 48-72 h; also: nearly all actives have a fitted effect of over 55% in size
#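 NIH 3T3 cells at 400 cells/well received 23 nL of compound by pintool and were incubated 48 or 72 h at 37 °C. Viability was read as ATP-coupled CellTiter-Glo luminescence.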
# HEK293 tox: HEK 293 cell cytotoxicity; HEK 293 viability, ATP luminescence (CellTiter-Glo), 48-72 h; Potency, µM (doses to about 115 µM), inactives show at the highest dose activity change, negative = cytotoxicity, actives largely listed as inhibitors; AID 1345083; hit rate 6.6% among 94,000; also: nearly all actives have a fitted effect of over 60% in size
#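 Cells seeded first (HEK 293, 250 cells/well), then compound added by pintool. Incubation ran 48 or 72 hr at 37 degree Celsius. CellTiter-Glo was added and luminescence imaged after 10 min at room temperature.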
# The depositor's hits bear a star; i = inactive; ? = inconclusive; . = not tested or not shown; [ ] = another dose, or the depositor's remark. Unless noted, calls follow the shape of the dose curve; as a rule, active = well fitted curve in the direction sought with a large enough effect; inconclusive = small, poorly fitted or top-dose-only effect, or another doubt; inactive = no such curve, though single readings can be large; an effect the other way counts as inactive or inconclusive. % is scaled to controls: 0 for no effect and ±100 for the full control effect; potency is read from the fitted curve at half-maximal effect.
SMILES,hNpr1 antagonist,FLuc inh,3T3 cytotox,HEK293 tox
Cn1ncc2c(C(=O)NCCc3ccc(F)cc3)cc(-c3ccc(Cl)nc3)nc21,.,.,-32.6%,-7.9%
O=C([C@@H]1C[C@H](Oc2ccccc2)CN1)N1CCOCC1,1.9%,i,1.6%,-19.6%
COc1cccc(CNC(=O)c2ccc3c(c2)N(C(=O)c2ccc(F)cc2)CC3)c1,-11.0%,i,?,?
CS(=O)(=O)N1CCC2(CC1)CC(CC(=O)NCCCn1cccn1)CCO2 (stereo not drawn),2.4%,i,-1.4%,7.1%
COc1ccccc1CNC(=O)C[C@@H]1c2nc(-c3cccnc3)sc2C[C@@H]2[C@](C)(CO)[C@H](O)CC[C@]21C,-10.0%,i,79.4µM*,?
COc1ccc(CNC(=O)C2CCN(c3nccc(Nc4ccccc4Cl)n3)CC2)cc1,.,.,35.5µM*,25.1µM*
COc1ccc(Nc2ccnc(N3CCN(C(=O)c4ccc(Cl)cc4)CC3)n2)cc1,.,.,3.6%,17.8µM*
CCCN1CCc2[nH]cnc2C12CCN(C(=O)Cn1cc(C)c(=O)[nH]c1=O)CC2,-0.5%,i,-1.3%,-6.3%
COc1ccc([C@H]2C[C@@H](O)[C@@H](O)[C@@H]2NCc2ccccc2)cc1,?,i,0.7%[174 µM],-23.1%[172 µM]
O=C(COc1ccc(F)cc1)Nc1cccc(-c2nnc3n2CCCC3)c1,-21.0%,?,-23.7%,?
O=C(c1ccc(Oc2ccccc2)cc1)N1CCNc2cnc(Nc3cccc(C(F)(F)F)c3)nc2C1,?,i,25.1µM*,22.4µM*
COCCCNC(=O)c1nc2nc(-c3ccccc3)c(Cl)cc2n1C,-5.7%[70.6 µM],i,?,?
c1ccc(Cn2cc(CN3CCN(c4ccncc4)CC3)c(-c3cc4ccccc4o3)n2)cc1,0.9%,i,28.2µM*,39.8µM*
CC(C)CNc1ccc2c(n1)C(C)(C(=O)NCCc1cnc[nH]1)CN(Cc1ccccc1)C2 (stereo not drawn),2.8%,i,31.6µM*,?
O=C(CC1CCCN(c2cn[nH]c(=O)c2)C1)N1CCCCCC1 (stereo not drawn),3.8%,i,-14.6%,-18.3%
O=C(c1ccc2nnc(-c3cccc(C(F)(F)F)c3)n2c1)N1CCOCC1,.,.,?,-19.5%
CCN1c2cc(C(=O)Nc3cccc(C#N)c3)ccc2C(=O)N2CCCCCC21 (stereo not drawn),-13.8%,i,?,15.8µM*
O=C(Cc1c[nH]c2ncc(-c3cccnc3)cc12)NCc1ccccc1,?,i,35.5µM*,89.1µM*
CC(C)N1CCOC[C@H]1c1ncc(-c2ccc(F)cc2)[nH]1,-1.5%[70.6 µM],i,-25.2%[174 µM],-26.7%[230 µM]
Cc1noc(C)c1-c1cnc(Nc2ccccc2)c2c1CCO2,2.4%[70.6 µM],i,?,?
COc1cccc(CNC(=O)c2cn3cc(-c4cccnc4)sc3n2)c1,.,.,?,-30.5%
O=C(NCc1ccccc1)C1CCC(=O)N1C1CCN(C(=O)c2cc(F)cc(F)c2)CC1 (stereo not drawn),0.1%,i,-6.4%,-10.5%
Cc1noc(C)c1C(=O)N1CCC2(CC1)CN(C(=O)c1ccc(Cl)cc1)CCO2,.,.,6.31µM*,0.1%
Cc1ccccc1C(=O)N(C)C1CCCc2ccccc21 (stereo not drawn),3.9%[70.6 µM],i,?,89.1µM*
NC(=O)c1cccc(-c2cc3c(cn2)CN(CCc2ccccc2)CCN3)c1,-6.3%[70.6 µM],?,89.1µM*,?
SMILES,hNpr1 antagonist,FLuc inh,3T3 cytotox,HEK293 tox
Cc1noc(-c2ccc(OC3CN(C(=O)Nc4ccccc4)C3)cc2)n1,12.6µM*,?,-46.8%,?
C=CCNC(=O)c1coc(COc2ccc3c(c2)C(c2ccc(C)cc2)N(C(=O)C2CC2)CC3)n1 (stereo not drawn),-19.9%,i,?,?
O=C(NCc1cccc(C(F)(F)F)c1)c1nc2sccn2c1-c1cccc(C(F)(F)F)c1,.,.,?,35.5µM*
COc1ccc(S(=O)(=O)Nc2ccc3n(c2=O)C[C@H]2C[C@@H]3CN(C(=O)Nc3cc(OC)cc(OC)c3)C2)cc1,0.6%,i,50.1µM*,-2.0%
CC(C)(C)c1ccc(-c2cc(C[C@H]3CNCC[C@H]3CC(=O)Nc3ccccc3)no2)cc1,-10.5%[70.6 µM],i,?,?
CC1(C)[C@H](Cc2cc(CN3CCCCC3)on2)C[C@@H]1NC(=O)c1ccccc1,0.3%[70.6 µM],i,?,?
CC(C)(C)CN1CCOC[C@H]1c1ncc(-c2ccc(C(F)(F)F)cc2)[nH]1,?,i,79.4µM*,70.8µM*
CN(C(=O)c1ccc2nc(-c3ccc(F)cc3)cn2c1)C1CCOCC1,6.3%,31.6µM*,-9.1%,?
